# Screening data as filed in PubChem.
# This is a sample that favours compounds with a hit; in the whole collection about 2.7% have one here.
# HSP90 inh: HSP90 refolding inhibition in rabbit reticulocyte lysate; luciferase refolding luminescence, 3 h; inhibition, % at 5.6 µM; hit rate 0.91% among 290,000;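 active = inhibition above the screen-wide mean plus 3 SD, computed separately per campaign, cut at about 16% in these data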;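 note: inhibitors lower the luminescence because luciferase stays unfolded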
# SENP8 block-1: inhibitors of human SENP8 protease | Q96LD8 | recombinant SENP8, Nedd8 substrate fluorescence | inhibition, % at 20 µM | hit rate 0.64% among 360,000 | AID 602440; in the data active = inhibition mostly above about 40%, no sharp cut-off; inactive = mostly below about 27%
# Target sequence (Q96LD8 whole entry, looked up): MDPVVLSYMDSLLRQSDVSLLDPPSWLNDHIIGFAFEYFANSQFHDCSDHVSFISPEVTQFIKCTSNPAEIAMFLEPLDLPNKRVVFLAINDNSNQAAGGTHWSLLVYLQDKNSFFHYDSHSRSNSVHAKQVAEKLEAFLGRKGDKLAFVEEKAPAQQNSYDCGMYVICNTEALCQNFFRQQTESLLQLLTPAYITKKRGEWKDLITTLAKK
# SENP8 block-2: SENP8 protease inhibition; inhibition, % at 10 µM; purified SENP8, Z-RLRGG-aminoluciferin cleavage, luminescence; hit rate 1.2% among 330,000; in the data active = inhibition above about 50%
# SENP7 block: blocks the human protease SENP7. recombinant SENP7, Z-RLRGG-aminoluciferin luminescence, 40 min. AID 434973. hit rate 1.5% among 330,000. Q9BQF6. inhibition, % at 5 µM;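 active = inhibition above about 50% at the single test dose, limit read from the data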
# Target sequence (Q9BQF6 706-1050 limits assumed): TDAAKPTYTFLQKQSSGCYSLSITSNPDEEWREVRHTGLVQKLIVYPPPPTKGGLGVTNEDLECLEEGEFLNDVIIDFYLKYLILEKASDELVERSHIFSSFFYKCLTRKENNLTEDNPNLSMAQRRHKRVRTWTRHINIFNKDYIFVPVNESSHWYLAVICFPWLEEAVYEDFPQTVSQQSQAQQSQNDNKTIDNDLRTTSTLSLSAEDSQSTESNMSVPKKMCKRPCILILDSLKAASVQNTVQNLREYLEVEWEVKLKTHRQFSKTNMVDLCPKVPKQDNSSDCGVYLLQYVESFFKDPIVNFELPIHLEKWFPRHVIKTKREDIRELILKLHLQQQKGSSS
# SENP6 block: inhibitors of human SENP6 protease; inhibition, % at 10 µM; hit rate 1.8% among 330,000; Recombinant SENP6 catalytic domain, aminoluciferin luminescence;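 active = inhibition above about 50% at the single tested dose, limit read from the data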
# SENP8 conf: human SENP8 inhibition, confirmed; hit rate 40% among 6,200; shares compounds with SENP7 block; inhibition, % at 12.5 µM; Recombinant SENP8, Z-RLRGG-aminoluciferin luminescence, 60 min; AID 488912;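 active = mean inhibition across replicates above about 50%, limit read from the data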
# SENP6 conf: confirmation of human SENP6 protease inhibitors; hit rate 58% among 6,200; inhibition, % at 12.5 µM; shares compounds with SENP7 block; recombinant SENP6, Z-RLRGG-aminoluciferin luminescence
# SENP7 confirm: confirmation of human SENP7 protease inhibitors. shares compounds with SENP7 block. recombinant SENP7, Z-RLRGG-aminoluciferin luminescence, 40 min. inhibition, % at 12.5 µM. hit rate 69% among 6,200
# Casp3 select: selectivity test for SENP inhibitors: human caspase-3 inhibition | shares compounds with SENP7 block | purified caspase-3, Z-DEVD-aminoluciferin luminescence, 60 min | inhibition, % at 12.5 µM | hit rate 60% among 6,200;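 active = mean inhibition above about 50%, limit read from the data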
# SENP luc ctr: interferes with luciferase luminescence in SENP counter-screen; shares compounds with SENP7 block; Pre-incubated SENP8/Z-RLRGG-aminoluciferin, luciferase luminescence interference; inhibition, % at 12.5 µM; hit rate 39% among 6,200;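 active = mean inhibition above about 50% when retested at one dose, limit read from the data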
# A number is an active result; - = inactive; . = no result shown.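 Rule for the calls, unless noted: active = mean inhibition above about 50% in the one-dose retest (limit read from the data); inactive = the rest.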
SMILES,HSP90 inh,SENP8 block-1,SENP8 block-2,SENP7 block,SENP6 block,SENP8 conf,SENP6 conf,SENP7 confirm,Casp3 select,SENP luc ctr
Cc1nc(Nc2nc3ccccc3o2)nc(C)c1C,-,-,-,63,58,-,52,87,80,-
Cn1cccc1C(=O)C(=O)Nc1cc(Cl)cc(Cl)c1,-,-,67,94,73,-,53,88,58,-
Cc1ccc(NC(=O)Nc2cccc(F)c2)nc1,-,-,-,53,52,-,-,-,-,-
N#C/C(=C/c1ccc(O)c(O)c1)c1nc2ccccc2[nH]1,-,-,70,72,80,82,81,94,78,-
COc1cc(NC(=O)c2ccc3c(c2)OCO3)ccc1NC(=O)C(C)C,-,-,-,-,-,.,.,.,.,.
CC(=O)Nc1ccc2nc(NC(=O)c3ccco3)sc2c1,-,-,-,66.3,68.3,57.2,54.3,85.9,84.5,-
Cc1ccc(C(=O)/C=C/C(=O)O)cc1,-,-,-,-,-,.,.,.,.,.
O=C1CCC(C(=O)N2CCSCC2)CN1CCc1cccc(F)c1 (stereo not drawn),-,-,-,-,-,.,.,.,.,.
CCNC(=S)NNC(=O)c1cc(-c2ccc(OC)cc2)nc2ccccc12,-,-,91,95,93,96,96,100,97,90
c1ccc2oc(-c3ccc4nc[nH]c4c3)nc2c1,-,-,-,60,-,52,50,74,57,-
O=C(O)c1cccc(NC(=O)c2ccc(COc3ccc(Cl)cc3)cc2)c1,-,-,53,-,70,-,-,59,-,-
N=C1/C(=C/c2ccc(-c3cccc(C(=O)O)c3)o2)C(=O)N=C2SC=C(c3ccccc3)N12,-,-,-,-,65,-,-,-,-,-
O=C(/C=C/Nc1ccc([N+](=O)[O-])cc1Br)c1cccc2ccccc12,-,-,-,86,87,-,-,-,-,-
CSc1ccc(/C=N/NC(=O)c2cc(O)cc(O)c2)cc1,-,-,-,-,58.2,59.1,57.9,84.4,65.2,64.9
COc1ccc(C(=O)CSC(=S)N2CCCCC2)cc1,.,-,.,.,.,.,.,.,.,.
O=C1/C(=C/c2ccccc2)CCCc2ccccc21,-,-,75.8,65.7,69.9,89.0,92.9,97.0,76.3,82.8
Cc1nn(CC(=O)NC2(C)CCS(=O)(=O)C2)c(C)c1S(=O)(=O)N(C)C (stereo not drawn),.,-,-,-,-,.,.,.,.,.
COc1ccc2oc(C(=O)Nc3nc4ccccc4[nH]3)c(C)c2c1,-,-,58,93,78,-,-,95,84,58
CCOC(=O)c1c(S(=O)(=O)NCC(=O)Nc2ccccc2)c(C)n(C)c1C,-,-,-,73.3,-,-,-,-,-,-
CC1(C)CC(=O)c2sc(NC(=O)c3ccccc3)nc2C1,-,.,55.3,56.9,-,60.0,51.2,65.1,75.0,64.3
CCCCOC(=O)Nc1ccc2c(C)cc(=O)oc2c1,-,-,-,62,-,-,-,50,-,-
CN(C)CCNc1ncnc2c1cnn2-c1ccc(Cl)cc1,-,-,-,-,-,.,.,.,.,.
O=C(O)c1ccc(NC(CSCc2ccc(F)cc2)C(=O)O)c([N+](=O)[O-])c1 (stereo not drawn),-,-,-,-,-,.,.,.,.,.
CC(C)C(=O)NC(c1ccccc1)c1cc([N+](=O)[O-])c2cccnc2c1O (stereo not drawn),-,-,-,-,-,.,.,.,.,.
CC(CN(C)C)CN1c2ccccc2CCc2ccccc21 (stereo not drawn),.,-,-,-,-,.,.,.,.,.
SMILES,HSP90 inh,SENP8 block-1,SENP8 block-2,SENP7 block,SENP6 block,SENP8 conf,SENP6 conf,SENP7 confirm,Casp3 select,SENP luc ctr
COc1ccccc1CNS(=O)(=O)c1cc(CN2C(=O)c3cccnc3C2=O)ccc1OC,-,-,-,-,-,.,.,.,.,.
Nc1cc(Cl)ccc1Oc1ccc(Cl)cc1,-,-,-,-,-,.,.,.,.,.
CCCOc1cccc(-c2cc(C(=O)NNC(=S)NCC)c3ccccc3n2)c1,-,-,-,-,-,.,.,.,.,.
CCOc1ccc2nc(NC(=O)COC)sc2c1,-,-,-,-,-,.,.,.,.,.
CCCN(CCC)CCNC(=O)Cn1cnc2sc(C)c(S(=O)(=O)N3CCOCC3)c2c1=O,-,-,-,-,-,.,.,.,.,.
COc1ccc2nc(NC(=O)C3CCCN(S(=O)(=O)c4cccc5nonc45)C3)sc2c1 (stereo not drawn),-,-,-,-,-,.,.,.,.,.
CC(=O)Nc1ccc(CN2C(=O)C(Cc3ccccc3)ON=C2c2cccc(F)c2)cc1 (stereo not drawn),.,-,.,.,.,.,.,.,.,.
COc1cccc(/C=N/Nc2ncnc(Cl)c2N)c1O,-,-,-,-,-,.,.,.,.,.
CCNC(=O)NC(=O)COC(=O)c1ccccc1SCC(=O)NC(=O)NCC,-,-,93,93,95,96,96,102,98,85
N#CC(Cc1ccc(OC(F)F)cc1)c1nc2ccccc2[nH]1 (stereo not drawn),-,-,80,64,93,92,91,100,88,91
O=C(c1ccco1)N1CCN(S(=O)(=O)Cc2ccc(Cl)cc2)CC1,-,-,-,-,-,.,.,.,.,.
CCC(=O)N1N=C(c2ccc(Cl)cc2)CC1c1ccco1 (stereo not drawn),-,-,-,-,-,.,.,.,.,.
Cc1cc(C(=O)Nc2ccc([N+](=O)[O-])cn2)cs1,-,-,-,51,51,-,-,77,75,-
COC(=O)C1=C(C)N(Cc2ccco2)C(=O)N[C@@H]1c1ccc(Br)cc1,.,-,-,-,-,.,.,.,.,.
CC1=CC(=C(C#N)c2nc3ccccc3s2)C=C(C)N1CC1CCCO1 (stereo not drawn),-,-,-,-,82,-,-,-,-,-
NS(=O)(=O)c1ccc(SCc2ccccc2)nc1,.,-,-,-,-,.,.,.,.,.
Cc1cc(=O)[nH]c(SCCOc2ccc(OC(C)C)cc2)n1,-,-,91,89,94,91,95,100,95,58
COc1ccc(S(=O)(=O)N2CCC(C(=O)NCCc3ccc(OC)c(OC)c3)CC2)cc1,.,-,.,.,.,.,.,.,.,.
COc1ccc(CONc2ncnc3nonc23)cc1[N+](=O)[O-],-,-,55,-,70,-,50,83,70,62
COc1ccccc1NC(=O)C(=O)Nc1ccc2c(c1)N(C(=O)C1CC1)CCC2,.,-,-,56,-,-,-,-,-,-
O=C(O)C1CCN(C(=O)COc2ccc3c4c(c(=O)oc3c2)CCCC4)CC1,-,-,-,-,-,.,.,.,.,.
CCN1C(=O)/C(=C\C=C2/C=CC=CN2CC)SC1=S,-,-,-,-,-,.,.,.,.,.
CC1(C)C(=O)N(c2ccccc2)C1c1ccccc1O (stereo not drawn),-,-,-,-,-,.,.,.,.,.
